Experimental data taken from PubChem BioAssay AID651949 (Broad Institute, 2012).
Measured potencies and affinities stand elsewhere. Values without a mark were called inactive.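 Rule for the calls: active = compounds lowering cell ATP signal whose fitted half-maximal concentration is at most twice the top tested dose; inconclusive = flat curve with 30 to 70% signal loss, or poor fit; inactive = the rest.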

Assay: viability loss in HEK293T cells – cell-based, CellTiter-Glo luminescence, dry powder, set 6, cytotoxicity control, dose response (AID 651949)
Details: CellTiter-Glo ATP luminescence, 48 h; series mostly up to 26 µM; activity change, negative = cytotoxicity: at the top concentration

| SMILES | activity change, negative = cytotoxicity [%] |
| --- | --- |
| Fc1cccc(CSc2nnc(-c3ccccc3)o2)c1 | 9.95 |
| O=C(Cc1ccccc1)C(C(=O)c1nnc(-c2ccccc2)o1)c1ccccc1 (centres undefined) | -8.86 |
| Cc1ccc(-c2nnc(SCc3ccccn3)o2)cc1 | -18.4 |
| FC(F)(F)c1ccccc1-c1nnc(SCc2ccccc2)o1 | 2.29 |
| O=S(Cc1cn(Cc2ccccc2)nn1)c1nnc(-c2ccc(Cl)cc2)o1 (centres undefined) | -88.3 |
| COc1ccc(-c2nnc(SCc3ccccc3)o2)cc1 | -4.21 |
| c1ccc(CSc2nnc(-c3cc4ccccc4o3)o2)cc1 | -5.2 |
| c1ccc(-c2nnc(SCc3cccnc3)o2)cc1 | -16.5 |
| Cc1cccc(CSc2nnc(-c3ccccc3)o2)c1 | -20.9 |
| FC(F)(F)Oc1cccc(CSc2nnc(-c3ccccc3)o2)c1 | -14.2 |
| c1ccc(-c2nnc(SCC3CC3)o2)cc1 | -28.5 |
| c1ccc(Cn2cc(CSc3nnc(C4CCCC4)o3)nn2)cc1 | -3.83 |
| c1ccc(-c2nnc(SCCN3CCOCC3)o2)cc1 | 5.28 |
| Fc1cccc(-c2nnc(SCc3ccccc3)o2)c1 | 5.2 |
| COc1ccccc1-c1nnc(SCc2ccccc2)o1 | -0.598 |
| Cc1ccc(-c2nnc(SCc3ccccc3)o2)cc1 | -14.3 |
| Fc1cccc(-c2nnc(SCc3ccccn3)o2)c1 | -20.9 |
| Clc1cccc(CSc2nnc(-c3ccccc3)o2)c1 | -22.5 |
| c1ccc(CCc2nnc(SCc3ccccc3)o2)cc1 | -20.1 |
| FC(F)(F)Oc1ccc(-c2nnc(SCc3ccccc3)o2)cc1 | -17.4 |

| SMILES | activity change, negative = cytotoxicity [%] |
| --- | --- |
| c1ccc(CSc2nnc(-c3cccnc3)o2)cc1 | -4.32 |
| CN(C)CCSc1nnc(-c2ccccc2)o1 | 3.08 |
| Fc1ccc(-c2nnc(SCc3ccccn3)o2)cc1 | -5.83 |
| c1ccc(CSc2nnc(-c3ccncc3)o2)cc1 | -19 |
| CC1(O)CN(CCSc2nnc(-c3ccccc3)o2)C1 | -27.9 |
| CS(=O)(=O)c1ccccc1-c1nnc(SCc2ccccc2)o1 | -29.6 |
| COc1ccc(-c2nnc(SCc3ccccn3)o2)cc1 | -30.6 |
| FC1(F)CCN(CCSc2nnc(-c3ccccc3)o2)CC1 | -15.2 |
| c1ccc(CSc2nnc(Cc3ccccc3)o2)cc1 | 22 |
| Brc1cccc(-c2nnc(SCc3ccccn3)o2)c1 | -29.4 |
| Cc1ccc(CSc2nnc(-c3ccccc3)o2)cc1 | 3.5 |
| c1ccc(CSc2nnc(-c3ccccn3)o2)cc1 | -16.3 |
| Clc1ccc(-c2nnc(SCc3cn(Cc4ccccc4)nn3)o2)cc1 | 16.9 |
| c1ccc(CSc2nnc(-c3cnco3)o2)cc1 | -14.8 |
| N#Cc1ccccc1CSc1nnc(-c2ccccc2)o1 | -15.6 |
| Cc1cccc(CSc2nnc(-c3ccc(Cl)cc3)o2)n1 | -19.3 |
| c1ccc(-c2ccc(CSc3nnc(-c4ccccc4)o3)cc2)cc1 | -12.2 |
| Fc1ccc(-c2nnc(SCc3cn(Cc4ccccc4)nn3)o2)cc1 | -12.7 |
| c1ccc(-c2nnc(SCCN3CCN(c4ccccc4)CC3)o2)cc1 | -23.5 |
